From PubChem BioAssay (EPA / NIEHS)
Inconclusive results are not listed. Active and inactive are the calls of the source. How the source made its calls: active means hit-call score of the fitted dose curve at least 0.9, where 1 is the maximum; inconclusive means response in the unintended direction; inactive means score below 0.9.

Assay: CCTE_Harrill_HTTr_CellCount_MCF7: CCTE's Cell Proliferation Assessment for the High-Throughput Transcriptomics (HTTr) Platform, Harrill Lab (AID 2284012);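 further: cells exposed to compound for six hours; intended direction is loss of nuclei count meaning fewer cells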
Description: This is a cell-based assay that evaluates cell viability and cell growth using high content imaging to count the number of Hoechst-labeled nuclei that are present in an assay well in 384-well format.This is a cell-based assay that evaluates cell viability and cell growth in MCF-7 cells. This was part of a full screening experiment. High content imaging is used to count the number of Hoechst-labeled nuclei that are present in an assay well in 384-well format.The assay component endpoint CCTE_Harrill_HTTr_CellCount_MCF7 was analyzed with bidirectional fitting relation to DMSO as the negative control and baseline of activity. Using a type of viability reporter, loss-of-signal activity can be used to understand changes in cell count. To generalize the intended target to other relatable targets, this assay endpoint is annotated to cell cycle, where the subfamily is cell count.
Chemicals were tested in MCF7 cells in an eight point dilution series with a six hour exposure duration.

Structure (SMILES) | outcome | AC50
CCCC1O[C@@H]2C[C@H]3[C@@H]4CCC5=CC(=O)C=C[C@]5(C)[C@H]4[C@@H](O)C[C@]3(C)[C@]2(C(=O)CO)O1 (stereo not given in full) | inactive | 
CC1CCC(C(C)C)C(O)C1 (stereo not given) | inactive | 
CC(C=O)Cc1ccc(C(C)(C)C)cc1 (stereo not given) | inactive | 
c1ccc(CCc2ccccc2)cc1 | inactive | 
Cc1ccc(N)c(S(=O)(=O)O)c1 | inactive | 
OCc1cccc(Oc2ccccc2)c1 | inactive | 
c1ccc2[nH]cnc2c1 | inactive | 
CC(=O)C1(C)CC2=C(CCCC2(C)C)CC1C (stereo not given) | inactive | 
OC[C@H]1O[C@@H](Oc2ccc(O)cc2)[C@H](O)[C@@H](O)[C@@H]1O | inactive | 
CCOC(=O)[C@@H](C)Oc1ccc(Oc2nc3ccc(Cl)cc3o2)cc1 | inactive | 
O=CCc1ccccc1 | inactive | 
COC(=O)Nc1ccc(Cl)c(Cl)c1 | inactive | 
C[C@@H]1CCN(C(=O)[C@H](CCCN=C(N)N)NS(=O)(=O)c2cccc3c2NC[C@H](C)C3)[C@@H](C(=O)O)C1 | inactive | 
CC(C)CCCCCCCCCCCCCCC(=O)O | inactive | 
[O-]n1ccccc1=S.[O-]n1ccccc1=S.[Zn+2] |  | 50 µM (active)
O=c1[nH]c(=O)c2cn[nH]c2[nH]1 | inactive | 
O=C1c2ccccc2C(=O)c2c(O)ccc(O)c21 | inactive | 
CC(C)(C)CC(C)(C)c1ccc(OCCOCC[N+](C)(C)Cc2ccccc2)cc1 | inactive | 
CS(=O)(=O)c1ccc(C2=C(c3ccccc3)C(=O)OC2)cc1 | inactive | 
C1=CC2C3C=CC(C3)C2C1 (stereo not given) | inactive | 

Structure (SMILES) | outcome | AC50
CCC(C)=O | inactive | 
COc1ccc(COC(C)=O)cc1 | inactive | 
ON=C1CCCCC1 | inactive | 
CCCCCc1ccco1 | inactive | 
CN(C)CCOC(C)(c1ccccc1)c1ccccn1 (stereo not given) | inactive | 
CCCC(=O)OCCc1ccccc1 | inactive | 
Cc1[nH]c(=O)c(C#N)cc1-c1ccncc1 | inactive | 
O=C(c1ccccc1)C(O)c1ccccc1 (stereo not given) | inactive | 
Nc1ccn([C@H]2CS[C@@H](CO)O2)c(=O)n1 | inactive | 
O=P(O)(O)O | inactive | 
COc1ccc(CCN2CCC(Nc3nc4ccccc4n3Cc3ccc(F)cc3)CC2)cc1 |  | 79.2 µM (active)
CC(C)c1ccccc1O | inactive | 
C=C1CC[C@H](O)C/C1=C/C=C1\CCC[C@]2(C)[C@@H]([C@H](C)/C=C/[C@H](C)C(C)C)CC[C@@H]12 | inactive | 
COc1cc([C@@H]2c3cc4c(cc3[C@@H](O[C@@H]3O[C@@H]5CO[C@@H](C)O[C@H]5[C@H](O)[C@H]3O)[C@H]3COC(=O)[C@H]23)OCO4)cc(OC)c1O | inactive | 
Cc1ccc(S(N)(=O)=O)cc1 | inactive | 
CCCCC1(COC(=O)CCC(=O)O)C(=O)N(c2ccccc2)N(c2ccccc2)C1=O | inactive | 
C[C@H]1O[C@@H](O[C@H]2[C@@H](O)C[C@H](O[C@H]3[C@@H](O)C[C@H](O[C@H]4CC[C@@]5(C)[C@H](CC[C@@H]6[C@@H]5C[C@@H](O)[C@]5(C)[C@@H](C7=CC(=O)OC7)CC[C@]65O)C4)O[C@@H]3C)O[C@@H]2C)C[C@H](O)[C@@H]1O | inactive | 
CN1C(=O)c2ccccc2C1=O | inactive | 
OCC#CCO | inactive | 
CS(=O)(=O)OCCCCOS(C)(=O)=O | inactive | 
